VP16 counter: VP16 counterscreen qHTS for inhibitors of ROR gamma transcriptional activity | Drosophila S2 Gal4-VP16 UAS-luciferase, luminescence, 20 h | Potency, µM (highest dose often 53.6 µM), without a hit: at the highest dose activity, negative = inhibition, hits mostly inhibitors | hit rate 3.5% among 310,000;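 also: Gal4-VP16 expression switched on by copper sulfate through the metallothionein promoter; potency is read from the fitted curve at half-maximal effect; nearly all actives have a fitted effect of over 50% in size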
RORgamma inh: qHTS for inhibitors of ROR gamma transcriptional activity. Nuclear receptor ROR-gamma (Mus musculus), P51450. Drosophila S2 Gal4-RORgamma UAS-luciferase reporter, 20 h. Potency, µM (doses to about 53.6 µM), inactives show top-dose activity change, negative = inhibition, most hits filed as inhibitors. hit rate 5.4% among 310,000. AID 2551, 2010; also: potency is read from the fitted curve at half-maximal effect; nearly all actives have a fitted effect of over 60% in size
Target sequence (P51450 whole entry, looked up, the tested form may be a part): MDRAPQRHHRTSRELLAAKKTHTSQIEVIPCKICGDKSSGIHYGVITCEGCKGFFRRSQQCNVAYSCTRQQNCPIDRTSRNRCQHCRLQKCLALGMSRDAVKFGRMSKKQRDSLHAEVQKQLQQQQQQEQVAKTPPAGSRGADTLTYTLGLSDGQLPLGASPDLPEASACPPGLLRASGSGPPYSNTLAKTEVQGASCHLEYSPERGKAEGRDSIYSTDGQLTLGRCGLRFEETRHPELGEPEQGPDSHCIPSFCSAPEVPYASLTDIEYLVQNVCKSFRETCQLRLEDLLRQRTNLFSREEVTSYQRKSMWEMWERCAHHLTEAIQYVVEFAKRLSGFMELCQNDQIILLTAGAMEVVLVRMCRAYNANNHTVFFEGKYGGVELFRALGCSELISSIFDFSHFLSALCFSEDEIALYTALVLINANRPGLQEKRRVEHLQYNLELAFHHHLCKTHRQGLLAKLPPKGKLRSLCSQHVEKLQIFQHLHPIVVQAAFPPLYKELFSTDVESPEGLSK
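Drosophila S2 cells stably expressing Gal4-DBD/mouse RORγ fusion under metallothionein promoter plus UAS-luciferase; compound 1 h, then 700 uM CuSO4 induction for 20 h at ambient temperature; inhibition read as reduced luminescence.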
LDHA block: qHTS assay for inhibitors of human lactate dehydrogenase; AID 1347041, 2019; purified LDHA, NADH/diaphorase-resazurin fluorescence; stronger effect = lower value; hit rate 0.15% among 480,000; activity change, % (values are at about 110 or 230 µM); in the data active = activity change below about -30%; inconclusive = mostly about -25% to -30%;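 also: plate controls were DMSO wells for no effect and wells without enzyme for full effect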
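Resorufin fluorescence (ex540/em590), read at 0 and 20 min after diaphorase/resazurin addition, reports the NADH left after a 5 min room-temperature reaction of 2 nM human LDH5 with 0.06 mM NADH and 0.2 mM pyruvate.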
DT40 TDP1 no CPT: qHTS for Inhibitors of human tyrosyl-DNA phosphodiesterase 1 (TDP1): qHTS in cells in absence of CPT; DT40 Tdp1-/- hTDP1 cells, no CPT, ATP luminescence, 48 h; Potency, µM (highest dose often 46.2 µM), without a hit: at the top dose activity change, negative = growth inhibition, hits mostly inhibitors; hit rate 15% among 420,000; also: potency is read from the fitted curve at half-maximal effect; nearly all actives have a fitted effect of over 55% in size
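Readout: luminescence from CellTiter-Glo after 30 min in the dark at RT. Cells: DT40 Tdp1-/- with stable hTDP1, 400/well. Exposure: compounds alone, ≥48 hr, 37 °C.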
TDP1 cell CPT: qHTS for Inhibitors of human tyrosyl-DNA phosphodiesterase 1 (TDP1): qHTS in cells in presence of CPT; Potency, µM (highest dose often 46.2 µM), inactives show at the highest dose activity change, negative = growth inhibition, usual class: inhibitors; AID 686979, 2013; chicken DT40 Tdp1-/-;hTDP1 cells + 20 nM CPT, ATP luminescence, 48 h; hit rate 12% among 420,000; also: potency is read from the fitted curve at half-maximal effect; nearly all actives have a fitted effect of over 55% in size
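Chicken DT40 Tdp1-/- cells complemented with human TDP1, 400 cells/well, exposed to compounds plus 20 nM camptothecin for at least 48 h at 37 C; viability read as ATP content by CellTiter-Glo luminescence.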
IL-1B inflam inh: qHTS for Inhibitors of Inflammasome Signaling: IL-1-beta AlphaLISA Primary Screen; THP-1 LPS/ATP IL-1B secretion, AlphaLISA, 16 h; stronger effect = lower value; activity change, % at 57.5 µM; hit rate 4.7% among 360,000; in the data active = activity change below about -50%; inconclusive = mostly about -30% to -49%
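THP-1 cells pretreated 1 hr with compounds (up to 57.5 uM final), then stimulated with LPS (250 ng/mL final) plus ATP (1.25 mM final); secreted IL-1B measured by AlphaLISA after 16 hr, decreased signal indicating inhibition.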
Starred values were filed as active, the others as inactive; ? = inconclusive; . = no result given; [ ] = dose if it differs, or a comment. An excerpt weighted towards active compounds, which were near 18% of everything screened. Unless noted, calls follow the shape of the dose curve; as a rule, active = well fitted curve in the direction sought with a large enough effect; inconclusive = small, poorly fitted or top-dose-only effect, or another doubt; inactive = no such curve, though single readings can be large; an effect the other way counts as inactive or inconclusive. Unless noted, % is scaled to controls: 0 for no effect and ±100 for the full control effect.

SMILES	VP16 counter	RORgamma inh	LDHA block	DT40 TDP1 no CPT	TDP1 cell CPT	IL-1B inflam inh
O=C(Nc1ccc(Cl)cc1)/C(=C/c1ccc([N+](=O)[O-])cc1)c1nc2ccccc2s1	5µM*	5µM*	.	.	.	.
CC(C)Oc1ccc2c(=O)c(Oc3ccccc3)coc2c1	.	.	0	.	.	.
c1ccc2sc(SN3CCOCC3)nc2c1	7.1µM*	10µM*	-5	?	-23%	24
Cc1ccc(NC(=O)C2=C(O)c3sccc3N(C)S2(=O)=O)cc1	-8%	29%	-2	21µM*	?	-17
CCCCCCNC(=O)C(C#N)c1nc2ccccc2nc1N1CCCCC1 (stereo unspecified)	.	.	-1	.	.	.
Cc1ccc(C#CC[N+](C)(C)CC#Cc2ccccc2)cc1	-15%	-6%	0	1.8µM*	2.1µM*	-77*
O=S(=O)(NCCO)c1ccc(-c2ccc(S(=O)(=O)NCCO)cc2)cc1	.	.	2	.	.	.
CCOc1cc(/C=C/C(=O)c2ccc3c(c2)OCCO3)ccc1OCC(=O)N(C)C	5%	?	-4	23µM*	-95%	-104*
O=C(COc1ccccc1)Nc1cccc(-c2nc3ccccc3[nH]2)c1	-10%	6%	-4	23µM*	?	-101*
CCN(CC)S(=O)(=O)c1ccc(Oc2ccccc2OC)cc1	-7%	19%	-2	?	18µM*	0
CCCCNCc1ccc(-c2ccc(C(=O)O)cc2)o1	.	.	-4	.	.	.
O=C(Cc1ccccc1)NC(=S)Nc1ccc(OC(F)F)cc1	11µM*	20µM*	-4	-1%	-18%	72
NC(=O)c1ccccc1OCC(=O)Nc1ccc(S(=O)(=O)N2CCCCC2)cc1	.	.	-8	.	.	.
CCCCCCCCOc1ccc(OC(=O)c2ccco2)cc1	.	.	-6	.	.	.
O=C(c1cnn2c1NC(c1ccc(Br)cc1)CC2C(F)(F)F)N1CCN2CCCC2C1 (stereo unspecified)	-11%	19%	-4	?	18µM*	-7
C/C(=N\Nc1nc2ccccc2[nH]1)c1ccc([N+](=O)[O-])cc1	-13%	?	1	?	?	-16
Cc1ccc(-n2cc(-c3ccccc3)nc2S(=O)(=O)CC(=O)Nc2ccc(F)cc2)cc1	.	.	4	?	23µM*	.
O=C(N/N=C/C(Br)=C/c1ccccc1)c1ccc([N+](=O)[O-])cc1	-19%	13µM*	?	4.1µM*	4.1µM*	?
COc1ccccc1/C=C/c1nc(C#N)c(N2CCCCC2)o1	.	.	0	16µM*	-72%	.
O=C1c2ccccc2-c2ccccc21	.	.	-2	.	.	.
CCOC(=O)CN1C(=O)C(C)(C)Oc2ccc(C(=O)Nc3ccccc3OC)cc21	7%	3%	-4	23µM*	16µM*	36
Cc1cc(C)c(S(=O)(=O)N2CCCCC2)cc1N(C)S(=O)(=O)c1ccc(Cl)cc1	1%[0.365 µM]	36%	1	16µM*	23µM*	?
Cn1c(SCC(=O)c2ccccc2)nnc1-c1ccc(O)cc1	11µM*	0%	-1	?	2%	15
CCN(CC)c1ccc2cc(C(C)=O)c(=O)oc2c1	-4%	25%	-1	0%	-7%	30
Cn1c(=O)[nH]c(=O)c2c1nc(Br)n2CCOc1ccccc1	-3%	8%	-9	16µM*	10µM*	25
SMILES	VP16 counter	RORgamma inh	LDHA block	DT40 TDP1 no CPT	TDP1 cell CPT	IL-1B inflam inh
CNc1ccccc1C(C)(C)c1cc(C)[nH]n1	3%	-17%	-1	?	16µM*	6
Cc1nn(-c2ccccc2)c(C)c1/C=N/NC(=O)c1ccccc1NS(=O)(=O)c1cccs1	-12%	-18%	-11	-21%	10%	5
CCC(=O)Nc1ccc(NC(=S)NC(=O)Cc2ccccc2)cc1	-8%	-2%	-2	-5%	-8%	-11
CC1CCCCN1Cc1c(O)ccc2c(=O)c(-c3nc4ccccc4s3)c(N)oc12 (stereo unspecified)	-27%	-36%	-7	23µM*	?	-30
Cc1cccc(OC(C)c2nc(-c3cccc(Br)c3)no2)c1 (stereo unspecified)	.	.	3	.	.	.
CCc1cc(-c2n[nH]c(C)c2-c2nc(C)cs2)c(O)cc1OC	?	13µM*	-1	-28%	0%	-78*
O=C(Nc1cccc(OC(=O)c2cccnc2)c1)c1cccnc1	1%	11%	-4	10µM*	10µM*	8
O=C(N/N=C/c1ccc2cccnc2c1)c1ccco1	11µM*	?	-5	?	-20%	-19
Cc1ccccc1CN1CCN(c2nc3c(c(=O)[nH]c(=O)n3C)n2Cc2ccc(F)cc2)CC1	.	.	1	.	.	.
Nc1c2c(nc3ccc(Br)cc13)N(Cc1ccccc1)CC2	4%	?	0	21µM*	?	?
CC(=O)N(\C=C/C=C/C=C1\Sc2ccccc2C1=O)c1ccccc1	9%	-27%	6	13µM*	29µM*	2
O=C(NCC(=O)N1CCN(CC(=O)N2CCCC2)CC1)c1ccc(N2CCCC2=O)cc1	.	.	-7	.	.	.
CCC1=NN(C(=O)COc2ccccc2)C(O)(c2ccncc2)C1 (stereo unspecified)	-19%	19%	2	16µM*	?	-17
CC(C)(C)c1ccc(OCCOc2ccc(C(C)(C)C)cc2NC=O)c(NC=O)c1	?	?	0	21µM*	21µM*	?
COc1ccc(N2CCN(C(=O)c3cc4ccccc4o3)CC2)cc1	-10%	-2%	-5	-22%	-23%	-16
Cc1cccc(N2CCN(C(=O)CCNS(=O)(=O)c3ccc4c(c3)CCN4C(=O)C3CC3)CC2C)c1 (stereo unspecified)	.	.	4	8.2µM*	5.8µM*	.
Cc1ccc(Cn2c(CNS(=O)(=O)c3ccc(F)c(Cl)c3)nc3cccnc32)cc1	.	.	3	-37%	-15%	.
Cc1ccc(Cl)cc1Nc1nc(N)c(C(=O)c2ccccc2F)s1	.	.	0	.	.	.
Cc1cc(SCC(NC(=O)c2ccccc2)C(=O)O)c2cc(Br)ccc2n1 (stereo unspecified)	.	.	-18	.	.	.
Cc1ccc(-c2cc(C(=O)N3CC4(C)CC3CC(C)(C)C4)no2)cc1 (stereo unspecified)	.	.	0	10µM*	18µM*	17
CCCCCCCC(=O)N/N=C/c1cccc2ccccc12	.	.	6	.	.	.

High-throughput results deposited in PubChem by National Center for Advancing Translational Sciences (NCATS).
